Experimental data: ChEMBL document CHEMBL1157539, “Thousands of chemical starting points for antimalarial lead identification” (Nature, 2010)
Values joined by “and” are separate entries in the source; they are usually repeats but may differ in a detail not shown here. Equal entries are not always repeated. Among all 13,000 compounds or so, fewer than 10 showed an effect of 50% or more. Only a sample is shown.

Each compound was assayed on Plasmodium falciparum (assay: GSK_TCMDC: Inhibition of Plasmodium falciparum 3D7 LDH activity, using an LDH reporter assay. Test compounds present at 2uM).
Assay type: functional, organism-based

Structure (SMILES) | inhibition
c1ccc(-c2ccc(-c3csc(Nc4ccncc4)n3)cc2)cc1 | 3%
Cc1ccc2nc(C)cc(N/N=C/c3ccc([N+](=O)[O-])o3)c2c1 | 0%
O=C(Nc1ccsc1)Nc1cccc(-c2cccc(-c3nc4cc(F)ccc4[nH]3)c2)c1 | 2%
OCC(c1ccccc1)n1c(COc2ccc(Cl)cc2)nc2c(OCCCN3CCCCC3)cccc21 (centres undefined) | 0%
CCN1CCC(N(Cc2ccc(-c3ccc(C(F)(F)F)cc3)cc2)C(=O)Cn2c(CCc3cccc(F)c3F)cc(=O)c3c2CCCC3)CC1 | 0%
COc1ccc2c(NN=Cc3cccc(F)c3)ccnc2c1 | 0%
N#Cc1ccc(N2CCN(Cc3cccc(-c4ccc(-c5nc6cc(C(F)(F)F)ccc6[nH]5)cc4)c3)CC2)nc1 | 0%
Nc1nc(N)c2c(ccc3[nH]c(-c4ccccc4Cl)nc32)n1 | 0%
C=CCc1cccc(OC)c1OCCCON1C(=N)N=C(N)NC1(C)C | 0%
CC(C)CCn1c(Sc2ccc(C#N)c([N+](=O)[O-])c2)nnc1-c1ccc(Cl)cc1 | 0%
Cc1n[nH]c2ccc(-c3ccc4nccc(N5CCC(N)CC5)c4c3)cc12 | 0%
CCOc1ccc2c(=NN=Cc3ccccc3F)cc(C)[nH]c2c1 | 0%
COc1cc(CN=C(S)NN=C(C)c2ccccn2)cc(OC)c1OC | 0%
COc1ccc2c(c1)CC(C)(C)NC2CCCCCCCCC1NC(C)(C)Cc2cc(OC)ccc21 (centres undefined) | 0%
CCCC(=O)c1cnc2c(OCCCc3c[nH]cn3)cccc2c1Nc1c(C)cccc1C | 3%
CC[C@H](N/C(=N\c1ccc(-c2ccccc2)cc1)Nc1ccc(C#N)cc1O)c1ccccc1 | 4%
COc1c(Br)cc(Br)cc1-c1ccc(CN2CC3CCC2CC3)[nH]1 | 0%
CCCCCCN1CCC(NCc2ccc(Cl)cc2)CC1 | 0%
COc1cc(NC(=O)c2sc(-c3ccc(Cl)cc3)cc2NC(=O)c2cccc(N(C)C)c2)ccc1OCCN1CCCC1 | 0%
CCN(C1CCCCC1)S(=O)(=O)c1ccc(OC)c(N2CCN(C(=O)C(Cl)(Cl)Cl)CC2)c1 | 3%
O=C(NCCCN1CCOCC1)c1cccc(Nc2nccc(Nc3ccc(Oc4ccccc4)cc3)n2)c1 | 0%
CCC(=O)N(c1ccccc1)C1CCN(CCCC(NC(=O)c2cc(C(F)(F)F)cc(C(F)(F)F)c2)c2ccc(Cl)c(Cl)c2)CC1 (centres undefined) | 0%
O=C(/C=C/c1ccc(-c2nc3ccc(Cl)cc3[nH]2)cc1)NC1CCN(Cc2ccccc2)CC1 | 0%

Structure (SMILES) | inhibition
CN(C)c1ccc(-c2csc(C(=O)NC3CCN(CCC(C)(C)C)C3)c2)cc1 (centres undefined) | 2%
NC(=O)c1cccc(C(=O)Nc2cccc(-c3cccc(-c4nc5cc(F)ccc5[nH]4)c3)c2)c1 | 1%
Cc1ccc(Cl)c2sc(N3CCN(C(=O)c4ccc([N+](=O)[O-])o4)CC3)nc12 | 0%
O=C(c1ccc([N+](=O)[O-])o1)N1CCN(c2nc3c(F)cc(F)cc3s2)CC1 | 0%
O=C(/C=C/c1ccc(I)cc1)NCCCCCN1CCC(c2c[nH]c3ccc(O)cc23)CC1 | 2%
CN1CCN(CC(=O)Nc2cccc(-c3ccc(-c4nc5cc(F)ccc5[nH]4)cc3)c2)CC1 | 6%
CCN(CC)CCN(CCN(CC)CC)c1ccc(-c2nc3cc(Cl)c(Cl)cc3[nH]2)cc1 | 2%
Cc1ccc(-c2nc3cc(C(=O)NC4CCC(N5CCCc6ccc(C#N)cc6C5)CC4)ccc3[nH]2)cc1 (centres undefined) | 0%
CN(CCc1ccccn1)Cc1ccc(-c2ccc(-c3nc4ccccc4[nH]3)s2)cc1 | 6%
CC(C)(C)OC(=O)NCc1ccc(Nc2nnc(-c3cccc(C(=O)NCCC(c4ccccc4)c4ccccc4)c3)o2)cc1 | 0%
FC(F)(F)c1ccc2[nH]c(-c3cccc(-c4ccc(CNCC5CCCO5)cc4)c3)nc2c1 (centres undefined) | 0%
NCC1CCCN1Cc1cccc(-c2ccc(-c3nc4cc(C(F)(F)F)ccc4[nH]3)s2)c1 (centres undefined) | 0%
O=c1sn(-c2csc3ccccc23)c2ccccc12 | 0%
COc1cc(NC(=O)C(c2ccc(Cl)cc2)C(C)C)cc(OC)c1 (centres undefined) | 0%
CC1(C)NC(N)=NC(=N)N1OCCCc1c(Cl)cccc1Cl | 3%
Cn1cc(Br)c(-c2cccc(Nc3ccnc4cc(-c5nccs5)ccc34)c2)n1 | 0%
CC1(C)[C@H]2CC[C@@H](CNc3nc(NCCc4c[nH]cn4)nc(Nc4ccc(Oc5ccccc5)cc4)n3)[C@@H]1C2 | 3%
O=C(CC1NC(=O)c2ccccc21)Nc1ccc(-c2ccc(-c3nc4cc(C(F)(F)F)ccc4[nH]3)cc2)cc1 (centres undefined) | 0%
CC(C)CNCc1ccc(-c2cccc(-c3nc4ccccc4[nH]3)c2)cc1 | 0%
Cc1cc2ccccc2n1CC(=O)N1CC(C(=O)N2CCCCC2)Oc2ccccc21 (centres undefined) | 2%
CC1(C)CCC(C)(C)c2c1ccc(C1CCN(CCCCNC(=O)c3ccc(-c4ccc(C#N)cc4)cc3)CC1)c2O | 7%
c1cc(-c2ccc(CN3CCN(c4ccncc4)CC3)cc2)cc(-c2nc3ccccc3[nH]2)c1 | 0%
FC(F)(F)c1ccc2[nH]c(-c3ccc(-c4ccc(CNCc5cnn(-c6ccccc6)n5)cc4)cc3)nc2c1 | 0%

Structure (SMILES) | inhibition
OCc1ccc(-c2cncc(Nc3cccc(Cl)c3)c2)cc1 | 0%
CNCCNCc1ccc(-c2ccc(-c3nc4cc(F)ccc4[nH]3)s2)cc1 | 2%
CC(C)CCNC(=N)Nc1ccc(OCCCCCOc2ccc(NC(=N)NCCC(C)C)cc2)cc1 | 6%
CCOC(=O)c1ccc(NC(=O)Nc2cccc(-c3cccc(-c4nc5cccc(C)c5[nH]4)c3)c2)cc1 | 0%
CC(=NNc1nc2ccccc2s1)c1ccccn1 | 0%
Cn1cccc1C(=O)C(=O)Nc1ccc(-c2ccc(-c3nc4cc(F)ccc4[nH]3)cc2)cc1 | 0%
COC(=O)c1cccc(CNCc2cccc(-c3cccc(-c4nc5cc(C(F)(F)F)ccc5[nH]4)c3)c2)c1 | 6%
COc1ccc2nccc(N/N=C/c3cccc([N+](=O)[O-])c3)c2c1 | 0%
CC(Cl)=CCc1c(C)nc2c(ccc3ccccc32)c1O | 8%
Cc1cccc2nc(-c3ccc(-c4cccc(NC(=O)Nc5ccccc5)c4)cc3)[nH]c12 | 9%
CCOc1ccc2[nH]c(C)cc(=NN=Cc3cccc(F)c3)c2c1 | 0%
COc1ccc2nc3cc(Cl)ccc3c(NCCCCCCNc3c4ccc(Cl)cc4nc4ccc(OC)cc34)c2c1 | 0%
c1ccc(-c2ccc(CNCc3ccc(-c4cccc(-c5nc6ccccc6[nH]5)c4)cc3)s2)nc1 | 0%
CN(C)c1ccc(CN2CCCCC(NC(=O)c3cc(-c4ccccc4Cl)cs3)C2)cc1 (centres undefined) | 0%
N=C(N)Nc1ccc(CCc2ccc(NC(=N)N)cc2)cc1 | 0%
COc1ccc2nccc([C@@H](O)CN3CCC(NC(=O)/C=C/c4ccc5ccccc5n4)CC3)c2c1 | 1%
N#Cc1ccc(N/C(=N\c2ccc(-c3ccccc3)cc2)NCCc2c[nH]c3ccccc23)c(O)c1 | 6%
Cc1cccc2nc(-c3cccc(-c4ccc(CNCCNC(=O)c5ccnn5C)cc4)c3)[nH]c12 | 0%
NC1CCCN(Cc2ccc(-c3ccc(-c4nc5cc(F)ccc5[nH]4)s3)cc2)C1 (centres undefined) | 1%
COc1ccccc1CCNc1nc(C)cc(N[C@@H](Cc2ccccc2)C(=O)NCCOc2ccccc2)n1 | 4%
O=C(Cn1c(SCc2cccc(F)c2F)cc(=O)c2ccccc21)N(CCn1ccnc1)Cc1ccc(-c2ccc(C(F)(F)F)cc2)cc1 | 0%
O=C(Nc1ccc(Cn2ncc(N3CCCNCC3)c(Cl)c2=O)cc1)Nc1ccc(-c2ccccc2)cc1 | 0% and 8%
O=C(OCc1ccccn1)c1nc2ccccc2[nH]1 | 0%

Structure (SMILES) | inhibition
O=C(NCc1cccs1)[C@H](Cc1ccccc1)Nc1ccnc(NCCc2ccccc2)n1 | 0%
Cc1cc(N2CCCC2)nc(NC(=N)Nc2cccc(C(F)(F)F)c2)n1 | 1%
Cn1ncc2ccc(Nc3nccc(-c4ccc5c(c4)c(N)nn5C)n3)cc21 | 0%
Cn1c(Cc2ccccc2)nnc1Sc1ccc(C#N)c([N+](=O)[O-])c1 | 0%
O=C(NCCN1CCCC1)c1cccc(-c2ccc(-c3nc4cc(F)ccc4[nH]3)cc2)c1 | 0%
CCOc1ccc2nc3cc(NC(=O)c4ccco4)ccc3c(N)c2c1 | 0%
Cc1cccc2nc(-c3ccc(-c4cccc(CN5CCN(c6ccncc6)CC5)c4)s3)[nH]c12 | 6%
Cc1ccc(CN2CCN(Cc3cccc(NC(=O)c4cccs4)c3)CC2)cc1C | 2%
CCN(CC)CCCC(C)Nc1c2ccccc2nc2c1ccc1ccccc12 (centres undefined) | 3%
CCOc1ccccc1NC(=O)C(Sc1nc(C)cc(C)c1C#N)c1ccccc1 (centres undefined) | 0%
O=C(/C=C/c1ccc(Cl)c(Cl)c1)NCCCCCN1CCC(CCNC(=O)Cc2ccc(Cl)cc2)CC1 | 0%
COc1ccc(CN2CCCN(Cc3cccc(NC(=O)c4ccc(Cl)c(Cl)c4)c3)CC2)cc1 | 5%
CCN(CCCN1CCCCC1)c1cc(C)nc(Nc2cccc(C(F)(F)F)c2C)n1 | 0%
COc1ccc2nc3cc(Cl)ccc3c(NCCCCNc3c4ccc(Cl)cc4nc4ccc(OC)cc34)c2c1 | 6%
CS(=O)(=O)NCCCNCc1cccc(-c2ccc(-c3nc4ccccc4[nH]3)s2)c1 | 6%
O=C(NCc1ccc(F)cc1)Nc1ccc(-c2cccc(-c3nc4cc(C(F)(F)F)ccc4[nH]3)c2)cc1 | 3%
O=C(Nc1cccc(C(F)(F)F)c1)c1ccc(S(=O)(=O)NCC2CCN(CC3CCCCC3)CC2)cc1 | 0%
N[C@@H](Cc1cc(I)c(Oc2ccc(O)c(C(=O)O)c2)c(I)c1)C(=O)O | 0%
CC(C)CNCc1ccc(-c2ccc(CNC3CCN(Cc4ccccc4)CC3)cc2)cc1 | 4%
CC1(C)N=C(N)N=C(N)N1c1ccc(Cl)cc1 | 0%
